Inconclusive results are not listed. The source made the active and inactive calls.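 Rule for the calls: active = all three timepoint tests show falling viability with half-maximal potency at or below twice the top dose; inconclusive = timepoint tests disagree on the call; inactive = all timepoint tests inactive.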
Assay: cytotoxicity in LOX IMVI cells – cell-based, Alamar Blue fluorescence, 8/24/48 h, dry powder, HRAS target identification, dose response (AID 720606)

**Q.** With `Cc1onc(C(=O)N2CCN(C(c3ccncc3)c3ccncc3)CC2)c1[N+](=O)[O-]` as the compound, how does the outcome read?
**A.** The outcome was “inactive”.

**Q.** For `CCC(=O)N(c1ccc(OC)c(Cl)c1)C(C(=O)NCCc1ccccc1)c1cccs1` (configuration not stated), which outcome is on record?
**A.** The outcome was “inactive”.

— PubChem BioAssay AID720606 (Broad Institute, 2013)
